# Data from ChEMBL document CHEMBL2218924, “A broad activity screen in support of a chemogenomic map for kinase signalling research and drug discovery” (Biochem J, 2013).
# Biological target: T1, Serine/threonine-protein kinase BRSK2 (Homo sapiens) (UniProt Q8IWQ3)
# T1 sequence (whole entry): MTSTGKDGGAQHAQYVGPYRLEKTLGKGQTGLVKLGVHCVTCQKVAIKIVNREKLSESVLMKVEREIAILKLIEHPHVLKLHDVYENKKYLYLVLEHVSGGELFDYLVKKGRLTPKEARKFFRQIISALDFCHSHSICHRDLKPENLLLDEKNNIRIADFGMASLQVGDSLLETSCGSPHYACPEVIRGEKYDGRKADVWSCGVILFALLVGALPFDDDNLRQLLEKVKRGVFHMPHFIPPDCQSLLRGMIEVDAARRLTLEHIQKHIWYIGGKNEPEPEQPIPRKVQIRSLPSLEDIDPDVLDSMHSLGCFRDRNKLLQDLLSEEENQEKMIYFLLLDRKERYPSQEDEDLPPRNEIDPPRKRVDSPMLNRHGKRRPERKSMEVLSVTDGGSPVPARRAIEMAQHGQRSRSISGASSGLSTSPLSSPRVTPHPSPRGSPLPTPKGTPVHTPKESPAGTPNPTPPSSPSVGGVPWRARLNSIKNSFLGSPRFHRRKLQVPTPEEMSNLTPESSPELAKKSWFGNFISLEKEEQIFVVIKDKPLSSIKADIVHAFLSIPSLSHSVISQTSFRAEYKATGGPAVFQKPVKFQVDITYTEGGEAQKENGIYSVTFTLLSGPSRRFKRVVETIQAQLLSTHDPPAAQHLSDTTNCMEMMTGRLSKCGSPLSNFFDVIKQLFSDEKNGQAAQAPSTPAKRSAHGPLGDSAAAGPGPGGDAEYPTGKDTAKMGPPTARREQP
# Details: at 1 µM
row,Structure (SMILES),residual activity
1,CC[n+]1c(/C=C/N(C)c2ccccc2)n(-c2ccccc2)c2ccc(-c3nc4ccccc4s3)cc21,111%
2,CCC(=O)Nc1ccc2ncnc(Nc3cccc(Br)c3)c2c1,97%
3,COc1cc2ncnc(Nc3ccc(O)c(Br)c3)c2cc1OC,91%
4,O=C1NC(=O)c2c1c1c3ccccc3[nH]c1c1[nH]c3cc(Br)ccc3c21,69%
5,Nc1ccc2ncnc(NCCc3ccc(Oc4ccccc4)cc3)c2c1,113%
6,Cc1cc(Nc2nc(-c3ccccc3)nc3ccccc23)n[nH]1,59%
7,c1ccc(-c2n[nH]c3c2oc2ccccc23)cc1,114%
8,CN(C)CCCn1cc(C2=C(c3c[nH]c4ccccc34)C(=O)NC2=O)c2ccccc21,71%
9,Oc1c2ccccc2c2c3c(cccc13)N=N2,64%
10,CC(=O)c1ccc(N2CCOCC2)cc1O,110%
11,N#Cc1cnc2cnc(NCc3cccnc3)cc2c1Nc1ccc(F)c(Cl)c1,100%
12,Nc1nc(Nc2ccc(S(N)(=O)=O)cc2)nn1C(=S)Nc1c(F)cccc1F,0%
13,Oc1ccc(Nc2nc(-c3ccc(Cl)cc3)cs2)cc1,125%
14,COc1cc2ncnc(Nc3ccc(Oc4ccccc4)cc3)c2cc1OC,89%
15,C[C@@H](N)[C@H]1CC[C@H](C(=O)Nc2ccncc2)CC1,123%
16,O=C(O)c1ccc2c3c1cccc3c(=O)n1c3ccccc3nc21,104%
17,Cc1nc2cc3nc(-c4cccs4)cnc3cc2n1C,102%
18,N#C/C(=C(\N)Sc1ccc(N)cc1)c1ccccc1C(F)(F)F,105%
19,c1ccc2c(-c3ccncc3)c[nH]c2c1,106%
20,COc1cc2ncc(-c3ccccc3)nc2cc1OC,80%
21,CC#CC(=O)Nc1cc2c(Nc3ccc(F)c(Cl)c3)ncnc2cn1,94%
22,Cc1nc(-c2ccccc2)c(-c2ccncc2)o1,120%
23,Ic1cccc(CSc2nnc(-c3ccncc3)o2)c1,113%
24,O=C1Nc2ccc(Br)cc2/C1=C\c1cc2c([nH]1)CCCC2,107%
25,Cc1cncc2cccc(S(=O)(=O)N3CCCN(C(=O)CN)C[C@H]3C)c12,89%
26,COc1ccc(OC)c2c(=S)c3ccccc3[nH]c12,99%
27,Cc1cc2ncc(-c3ccccc3)nc2cc1C,103%
28,O=C(Nc1cccc(Nc2cc(Nc3cccc(C(F)(F)F)c3)ncn2)c1)C1CC1,83%
29,N#CCCc1ccc2c(c1)-c1[nH]c3ccc([N+](=O)[O-])cc3c1CC(=O)N2,39%
